About 83,000 compounds went through this panel and 20% of them were active in at least one assay; those are over-represented in the sample as a whole.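 Results are percent growth after 48 hours of single-concentration exposure. 100 means growth as in untreated cells, lower positive values show inhibition; negative values down to -100 show cell death.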 Active and inactive are the calls of the source. The calls were made as follows: active = growth percent below 10; inactive = the rest.
Legend:
Test in all cases: NCI-60 one-dose screen, 48 h (100 = growth as untreated, 0 = no growth, -100 = all killed)
Conditions in all cases: 10 µM unless noted
[1] = system: SK-MEL-2 melanoma
[2] = system: EKVX NSCLC
[3] = system: SN12C renal
[4] = system: UO-31 renal
[5] = system: TK-10 renal
[6] = system: ACHN renal
[7] = system: A498 renal
[8] = system: CCRF-CEM leukemia
[9] = system: MOLT-4 leukemia
[10] = system: SR leukemia

Measured: growth

CN(C)CCCn1c2c(c3cc(-c4cccc(S(N)(=O)=O)c4)ccc3c1=O)C(=O)c1ccccc1-2
inactive: [1] 124% | [2] 88.6% | [3] 78.3% | [4] 72.9% | [5] 99.5% | [6] 57.2% | [7] 96.4% | [8] 18.8%
active: [9] 8.99% | [10] -5.99%

C=C(C)[C@@H]1CC[C@]2(C(=O)OCCOCCOCC[P+](c3ccccc3)(c3ccccc3)c3ccccc3)CC[C@]3(C)[C@H](CC[C@@H]4[C@@]5(C)CC[C@H](OC(=O)C(Cl)Cl)C(C)(C)[C@@H]5CC[C@]43C)[C@@H]12
active: [1] -45.4% | [2] -15.2% | [3] -46.9% | [4] -45.1% | [6] -79.2% | [7] -28.3% | [8] 4.25% | [9] -8.02% | [10] -32%
inactive: [5] 15.7%

COC(=O)c1cncc(C(=O)Nc2ccc(-n3cnc4ccccc43)cc2)c1
inactive: [1] 105% | [2] 100% | [3] 101% | [4] 93.8% | [5] 96.2% | [6] 90.4% | [7] 88.3% | [8] 98% | [9] 90.2% | [10] 75.4%

NC(N)=NC(N)=Nc1cc2ccccc2c2ccccc12
inactive: [2] 58% | [3] 35.4% | [4] 32.6% | [5] 20.8% | [6] 22.9% | [7] 26% | [8] 38.6%
active: [1] 5.61% | [9] 9.61% | [10] -2.98%

COc1cc(-c2cn(-c3ccc(Cl)c(Cl)c3)c(=O)[nH]2)cc(OC)c1OC
inactive: [1] 97% | [2] 95.3% | [3] 87.5% | [4] 93.6% | [5] 94.7% | [6] 96.5% | [7] 110% | [8] 99.6% | [9] 85.1% | [10] 31%

CCCNc1nc(C)[nH]c(=O)c1S
inactive: [1] 95.6% | [2] 120% | [3] 186% | [4] 90.8% | [5] 135% | [6] 94.7% | [7] 180% | [8] 106% | [9] 96.3% | [10] 101%

O=c1[nH]nc(-c2ccc(Br)cc2)c2sc(NC(=S)Nc3ccc(Cl)cc3)nc12
inactive: [1] 101% | [2] 89.8% | [3] 109% | [4] 89.2% | [5] 123% | [6] 102% | [7] 100% | [8] 98.4% | [9] 105% | [10] 106%

COc1ccc(C(=S)c2cc(OC)c(OC)c(OC)c2)cc1OC(=O)CCl
inactive: [1] 41.9% | [2] 71.8% | [3] 34.6% | [4] 45.5% | [5] 65.2% | [6] 41.9% | [7] 16% | [8] 14.3% | [9] 15.3% | [10] 11%

Cc1cccc(NC(=O)c2sc3nc4c(cc3c2N)CN(Cc2ccccc2)CC4)c1C
inactive: [1] 30.3% | [2] 44.1% | [3] 43.6% | [4] 51% | [5] 59% | [6] 52.9% | [8] 13.9% | [9] 22.5% | [10] 25.5%
active: [7] -0.165%

Cc1ccc(SC2c3ccc(C)cc3Oc3nc(N)c(C#N)c(N)c32)cc1 (stereo not given)
active: [8] 7.82% | [9] 7.29% | [10] -11.8%
inactive: [1] 65.3% | [2] 59.8% | [3] 79.9% | [4] 48.5% | [5] 69.3% | [6] 68.1% | [7] 106%

CN(C)CSc1nc2ccccc2s1
inactive: [1] 101% | [2] 87.6% | [3] 101% | [4] 71.8% | [5] 119% | [6] 92.6% | [7] 111% | [8] 83.5% | [9] 99.7% | [10] 94.1%

COc1ccc2c(c1)Oc1nc(N)c(C#N)c(N)c1C2Sc1ccc(O)cc1 (stereo not given)
inactive: [1] 87.5% | [2] 77.7% | [3] 89.4% | [4] 68.3% | [5] 98.5% | [6] 94.2% | [7] 91.4% | [8] 16.5% | [9] 34.7% | [10] 13.7%

Cc1cccc(C)c1NCc1nnc(-c2ccc(O)cc2)o1
inactive: [1] 104% | [2] 90.6% | [3] 102% | [4] 85.5% | [5] 104% | [6] 98.6% | [7] 107% | [8] 94.8% | [9] 108% | [10] 119%

N#Cc1nc(-c2ccccc2)oc1S(=O)(=O)NCC(c1ccc(Cl)cc1)N1CCCCC1 (stereo not given)
inactive: [1] 72.2% | [2] 106% | [3] 65.6% | [4] 65.5% | [5] 112% | [6] 82.7% | [7] 102% | [10] 12.2%
active: [8] 1.94% | [9] 1.32%

CC(C)NS(=O)(=O)c1cccc(-c2ccc3c4c(n(CCCN(C)C)c(=O)c3c2)-c2ccccc2C4=O)c1
inactive: [1] 101% | [2] 105% | [3] 97.2% | [4] 91% | [5] 114% | [6] 82.4% | [7] 83.3% | [9] 68.2%
active: [8] 1.51% | [10] -27%

O=C(Nc1nccs1)c1noc2ccccc12
inactive: [1] 109% | [2] 88.6% | [3] 97.1% | [4] 86.1% | [5] 133% | [6] 96.9% | [7] 101% | [8] 85.7% | [9] 96.8% | [10] 87%

Cc1ccn2c3c(c(C(=O)O)c2c1)C(=O)c1ccccc1C3=O
inactive: [1] 68.9% | [2] 83% | [3] 78.8% | [4] 63.7% | [5] 142% | [6] 86.2% | [7] 89.2% | [8] 89.5% | [9] 84.8% | [10] 80%

Cc1cc(C)c(NC(=O)c2sc3nc4c(cc3c2N)CCCCCC4)c(C)c1
inactive: [1] 34.6% | [2] 67.8% | [3] 68.3% | [4] 67.3% | [5] 74.2% | [6] 72.4% | [7] 19.9% | [8] 32.8% | [9] 36.3% | [10] 23.3%

C/C(=N/Nc1nc2ccccc2n1C)c1ccccn1
inactive: [1] 39.8% | [3] 10.1% | [5] 36.8% | [6] 10.3%
active: [2] 6.63% | [4] -16.4% | [7] -29.8% | [8] -6.15% | [9] 1.82% | [10] 3.01%

O=S(=O)(O)c1ccc(N=NSc2ccc3ccccc3c2)cc1
inactive: [1] 92.4% | [2] 99.4% | [3] 107% | [4] 71% | [5] 103% | [6] 95.3% | [7] 107% | [8] 89.8% | [9] 94.2% | [10] 104%

O=C1C(Cl)=C(Nc2ccc3c(c2NC2=C(Cl)C(=O)c4ccccc4C2=O)C(=O)c2ccccc2C3=O)C(=O)c2ccccc21
active: [3] 4.99% | [9] 8.53%
inactive: [1] 40.8% | [2] 34.5% | [4] 23.1% | [5] 77.3% | [6] 29.2% | [7] 50.5% | [8] 17.8% | [10] 13.3%

NC(=O)c1ccc(C2C3=C(CCCC3=O)OC3=C2C(=O)c2ccccc2C3=O)cc1 (stereo not given)
inactive: [1] 20.6% | [2] 24.6% | [4] 90.6% | [5] 98.2% | [6] 27.9% | [7] 131% | [8] 15%
active: [3] -3.43% | [9] -17.4% | [10] 8.38%

OCCNc1nc(NCCO)nc(Nc2ccc(C3=NN(c4ccc(Cl)cc4)C(c4ccc(Cl)cc4)C3)cc2)n1 (stereo not given)
inactive: [1] 52% | [2] 65% | [3] 80.1% | [4] 45.5% | [5] 87.6% | [6] 51.1% | [7] 85.7% | [8] 25.1% | [9] 29.4% | [10] 25.5%

COc1c(O)cc2oc3cc(O[C@@H]4OC(C)[C@@H](O)[C@H](O)C4O)c(CC=C(C)C)c(O)c3c(=O)c2c1CC=C(C)C (stereo not given in full)
inactive: [1] 90.5% | [2] 82% | [3] 99.7% | [4] 80.3% | [5] 92.6% | [6] 102% | [7] 67.9% | [8] 83.5% | [9] 65.1% | [10] 103%

COc1ccc(C2N(c3cc(OC)c(OC)c(OC)c3)C(=O)C2(F)F)cc1F (stereo not given)
inactive: [1] 84.6% | [2] 77.7% | [3] 54.9% | [4] 53.5% | [5] 106% | [6] 60.8% | [7] 97.8% | [8] 13% | [9] 18.7% | [10] 18.7%

N#Cc1c(-c2ccc(F)cc2)nc(N/N=C/c2c[nH]c3ccccc23)nc1N1CCOCC1
active: [10] 6.49%
inactive: [1] 53.4% | [2] 56.1% | [3] 82.2% | [4] 34.5% | [5] 89.9% | [6] 43.4% | [7] 25.6% | [8] 40.5% | [9] 22%

C=C1C(=O)O[C@H]2[C@H]1CC/C(C=Nc1c(N)cc(F)cc1Br)=C\CC[C@@]1(C)O[C@@H]21
inactive: [1] 86.7% | [2] 75.2% | [3] 76.1% | [4] 53.5% | [5] 81.7% | [6] 63.4% | [7] 119% | [9] 45.9% | [10] 21.3%
active: [8] 7.71%

— PubChem BioAssay (NCI)
